What was measured:
[1] = tested on: Vero E6 infected with SARS-CoV-2; experiment: morphology score (similarity to uninfected cells); higher = more like uninfected cells; details: 24 h
[2] = tested on: Vero E6 infected with SARS-CoV-2; experiment: SARS-CoV-2 infection rate relative to infected DMSO; higher = more infection, active = 60 or less; details: 24 h

CC(C(=O)O)c1ccc(CC2CCCC2=O)cc1 (centres undefined) [loxoprofen] (10 µM)
morphology score [1]: -0.0253
SARS-CoV-2 infection rate [2]: 108% (inactive)

NC1=NC(=O)N([C@H]2C[C@H](O)[C@@H](CO)O2)CN1 (10 µM)
morphology score [1]: 0.0264
SARS-CoV-2 infection rate [2]: 106% (inactive)

Clc1ccccc1C(c1ccccc1)(c1ccccc1)n1cccn1 (10 µM)
morphology score [1]: 0.0967
SARS-CoV-2 infection rate [2]: 100% (inactive)

O=C(NC1CCOCC1)c1ccc(-c2cc(-c3c[nH]nc3-c3ccccn3)ccn2)cc1 (10 µM)
morphology score [1]: -0.0411
SARS-CoV-2 infection rate [2]: 114% (inactive)

Oc1ccc(Nc2nc(-c3ccc(Cl)cc3)cs2)cc1 (10 µM)
morphology score [1]: 0.129
SARS-CoV-2 infection rate [2]: 106% (inactive)

CC(C)(C)NCC(O)COc1cc(Cl)ccc1Cl (centres undefined) [cloranolol] (10 µM)
morphology score [1]: -0.0735
SARS-CoV-2 infection rate [2]: 100% (inactive)

CCCCN1CCCCC1C(=O)Nc1c(C)cccc1C (centres undefined) [bupivacaine] (10 µM)
morphology score [1]: 0.0282
SARS-CoV-2 infection rate [2]: 110% (inactive)

Oc1ccc(Cl)c2cccnc12 [cloxyquin] (10 µM)
morphology score [1]: -0.13
SARS-CoV-2 infection rate [2]: 109% (inactive)

OC[C@H]1O[C@H](O[C@H]2O[C@H](CO)[C@@H](O)[C@H](O)[C@H]2O)[C@H](O)[C@@H](O)[C@@H]1O [cabaletta] (10 µM)
morphology score [1]: -0.0856
SARS-CoV-2 infection rate [2]: 104% (inactive)

CC(C)n1nc(-c2ccc3oc(N)nc3c2)c2c(N)ncnc21 (0.833333 µM)
morphology score [1]: -0.0142
SARS-CoV-2 infection rate [2]: 102% (inactive)

CC(C)(N)c1nc(-c2ccc(OC(F)(F)F)cc2)c[nH]1 (10 µM)
morphology score [1]: 0.0118
SARS-CoV-2 infection rate [2]: 103% (inactive)

Brc1c(Br)c(Br)c2[nH]nnc2c1Br [4,5,6,7-tetrabromobenzotriazole] (10 µM)
morphology score [1]: -0.0654
SARS-CoV-2 infection rate [2]: 106% (inactive)

CC(C)NC[C@@H](O)COc1ccc(CC(N)=O)cc1 (racemic) [atenolol-(+/-)] (10 µM)
morphology score [1]: 0.0556
SARS-CoV-2 infection rate [2]: 108% (inactive)

NCC(=O)N[C@@H](CCC(N)=O)C(=O)O (10 µM)
morphology score [1]: 0.0903
SARS-CoV-2 infection rate [2]: 108% (inactive)

O=C(O)COc1ccc(OCCNC[C@H](O)COc2ccccc2)cc1 (10 µM)
morphology score [1]: -0.002
SARS-CoV-2 infection rate [2]: 104% (inactive)

Cc1cc2c(s1)Nc1ccccc1N=C2N1CCN(C)CC1 [olanzapine] (10 µM)
morphology score [1]: -0.0599
SARS-CoV-2 infection rate [2]: 108% (inactive)

COc1c(C)cnc(Cn2cc(C#CCC(C)(C)O)c3c(Cl)nc(N)nc32)c1C (10 µM)
morphology score [1]: 0.181
SARS-CoV-2 infection rate [2]: 110% (inactive)

O=C(CCCN1CCC(O)(c2ccc(Cl)cc2)CC1)c1ccc(F)cc1 [haloperidol] (10 µM)
morphology score [1]: -0.0179
SARS-CoV-2 infection rate [2]: 114% (inactive)

COc1ccc(-c2nc(C(=O)N3CCN(C)CC3)sc2-c2ccc(OC)cc2)cc1 (10 µM)
morphology score [1]: 0.211
SARS-CoV-2 infection rate [2]: 93.5% (inactive)

O=c1cc(-c2ccc(O)c(O)c2)oc2cc(O)cc(O)c12 [luteolin] (10 µM)
morphology score [1]: 0.167
SARS-CoV-2 infection rate [2]: 110% (inactive)

Cc1cc(C(C)(C)CC(C)(C)C)ccc1OCCOCC[N+](C)(C)Cc1ccccc1 [methylbenzethonium-chloride] (10 µM)
morphology score [1]: -0.0681
SARS-CoV-2 infection rate [2]: 101% (inactive)

O=C(c1ccc(C(=O)N2CCC(N3CCCC3)CC2)c(Nc2ccccc2)c1)N1CCC(N2CCCC2)CC1 (10 µM)
morphology score [1]: -0.0106
SARS-CoV-2 infection rate [2]: 114% (inactive)

CN1Cc2c(N)cccc2C(c2ccccc2)C1 (centres undefined) [nomifensine] (10 µM)
morphology score [1]: -0.106
SARS-CoV-2 infection rate [2]: 109% (inactive)

O=C(O)Cn1c(C(=O)Nc2nc(-c3ccccc3Cl)cs2)cc2ccccc21 (10 µM)
morphology score [1]: 0.162
SARS-CoV-2 infection rate [2]: 93% (inactive)

CCCNS(=O)(=O)Nc1ncnc(OCCOc2ncc(Br)cn2)c1-c1ccc(Br)cc1 [macitentan] (10 µM)
morphology score [1]: -0.0952
SARS-CoV-2 infection rate [2]: 112% (inactive)

CN1CCN(c2c(F)cc3c(=O)c(C(=O)O)cn(CCF)c3c2F)CC1 [fleroxacin] (10 µM)
morphology score [1]: -0.043
SARS-CoV-2 infection rate [2]: 115% (inactive)

c1ccc(-c2n[nH]c3c2oc2ccccc23)cc1 (10 µM)
morphology score [1]: 0.0627
SARS-CoV-2 infection rate [2]: 98.5% (inactive)

CCN(CC)CCOC(=O)C(c1ccccc1)c1ccccc1 [adiphenine] (10 µM)
morphology score [1]: -0.106
SARS-CoV-2 infection rate [2]: 110% (inactive)

CC(C)C[C@@H]1NC(=O)[C@@H](C(C)C)NC(=O)[C@@H]2CCCN2C(=O)[C@@H](CC(=O)O)NC(=O)[C@@H](Cc2c[nH]c3ccccc23)NC1=O (10 µM)
morphology score [1]: 0.163
SARS-CoV-2 infection rate [2]: 103% (inactive)

CS(=O)(=O)CCNCc1nc(-c2ccc3ncnc(Nc4ccc(OCc5cccc(F)c5)c(Cl)c4)c3c2)cs1 (10 µM)
morphology score [1]: -0.294
SARS-CoV-2 infection rate [2]: 116% (inactive)

O=C(O)COc1nn(Cc2ccccc2)c2ccccc12 [bendazac] (10 µM)
morphology score [1]: -0.0178
SARS-CoV-2 infection rate [2]: 102% (inactive)

CCCCc1nc(C)c(CC(=S)N(C)C)c(=O)n1Cc1ccc(-c2ccccc2-c2nnn[nH]2)cc1 [fimasartan] (10 µM)
morphology score [1]: 0.0951
SARS-CoV-2 infection rate [2]: 112% (inactive)

O=C(N/N=C/c1ccc(O)c(O)c1)c1cc2ccccc2cc1O [dynasore] (10 µM)
morphology score [1]: -0.107
SARS-CoV-2 infection rate [2]: 108% (inactive)

CCC(CC)(CC(=O)Nc1cccc(/C=C/c2nc(C3CCC3)cs2)c1)C(=O)O [cinalukast] (10 µM)
morphology score [1]: 0.068
SARS-CoV-2 infection rate [2]: 105% (inactive)

CS(=O)(=O)CCNCc1ccc(-c2ccc3ncnc(Nc4ccc(OCc5cccc(F)c5)c(Cl)c4)c3c2)o1 [lapatinib] (10 µM)
morphology score [1]: -0.279
SARS-CoV-2 infection rate [2]: 111% (inactive)

CNC(=O)O[C@H]1COc2ccc(N3CCN(C4COC4)CC3)cc2[C@@H]1NC(=O)c1ccc(F)cc1 (10 µM)
morphology score [1]: 0.123
SARS-CoV-2 infection rate [2]: 95.5% (inactive)

C[C@@H](N)[C@@H](O)c1ccccc1 [1S,2R-phenylpropanolamine] (10 µM)
morphology score [1]: -0.131
SARS-CoV-2 infection rate [2]: 114% (inactive)

CN1CCc2cc(Cl)c(O)cc2[C@@H](c2ccccc2)C1 (10 µM)
morphology score [1]: 0.0172
SARS-CoV-2 infection rate [2]: 108% (inactive)

COc1ccccc1NC(=O)OCC1CCN(C(=O)OC(C)(C)C)CC1 (10 µM)
morphology score [1]: 0.0728
SARS-CoV-2 infection rate [2]: 97% (inactive)

CC(=O)O[C@H]1Cc2ccccc2N(C(N)=O)c2ccccc21 [eslicarbazepine-acetate] (10 µM)
morphology score [1]: 0.137
SARS-CoV-2 infection rate [2]: 106% (inactive)

COc1ccc(C2CC(c3ccccc3)=NN2c2ccc(S(N)(=O)=O)cc2)cc1 (centres undefined) (10 µM)
morphology score [1]: 0.152
SARS-CoV-2 infection rate [2]: 87% (inactive)

Cc1c(N2C(=O)[C@@H]3[C@H](O)CCN3C2=O)ccc(C#N)c1Cl (10 µM)
morphology score [1]: 0.189
SARS-CoV-2 infection rate [2]: 91.5% (inactive)

O=c1cc(-c2ccccc2)oc2cc(O)cc(O)c12 [chrysin] (10 µM)
morphology score [1]: 0.175
SARS-CoV-2 infection rate [2]: 104% (inactive)

Cc1cc(/C=C2\SC(=O)N(c3ccccc3)C2=O)c(C)n1-c1cccnc1 (10 µM)
morphology score [1]: -0.171
SARS-CoV-2 infection rate [2]: 102% (inactive)

COc1ccc(OC)c([C@@H](O)CNC(=O)CN)c1 [midodrine] (10 µM)
morphology score [1]: -0.0583
SARS-CoV-2 infection rate [2]: 108% (inactive)

N=C(N)NCCC[C@H](NC(=O)[C@@H]1CCCN1C(=O)[C@@H]1CSSC[C@H](N)C(=O)N[C@@H](Cc2ccc(O)cc2)C(=O)N[C@@H](Cc2ccccc2)C(=O)N[C@@H](CCC(N)=O)C(=O)N[C@@H](CC(N)=O)C(=O)N1)C(=O)NCC(N)=O [vasopressin] (10 µM)
morphology score [1]: 0.0923
SARS-CoV-2 infection rate [2]: 95.5% (inactive)

C[C@@H]1C[C@H]2[C@@H]3CCC4=CC(=O)C=C[C@]4(C)[C@@]3(Cl)[C@@H](O)C[C@]2(C)[C@@]1(OC(=O)c1ccco1)C(=O)CCl (10 µM)
morphology score [1]: 0.481
SARS-CoV-2 infection rate [2]: 78% (inactive)

O=C(O)c1cc(N2N=C(C(F)(F)F)/C(=C/c3ccc(-c4ccccc4)o3)C2=O)ccc1Cl (10 µM)
morphology score [1]: 0.185
SARS-CoV-2 infection rate [2]: 97% (inactive)

Cn1ncc2c(N3CCOCC3)nc(-c3cccc(O)c3)nc21 (10 µM)
morphology score [1]: -0.103
SARS-CoV-2 infection rate [2]: 114% (inactive)

CC(C)n1cnc2c(NCCc3ccc(O)cc3)nc(-c3csc4ccccc34)nc21 [stemregenin-1] (10 µM)
morphology score [1]: 0.692
SARS-CoV-2 infection rate [2]: 67% (inactive)

O=C(O)C[C@H](O)C[C@H](O)/C=C/c1c(C2CC2)nc2ccccc2c1-c1ccc(F)cc1 [pitavastatin] (10 µM)
morphology score [1]: -0.127
SARS-CoV-2 infection rate [2]: 115% (inactive)

CCCCCCCCCCC(=O)O[C@H]1CC[C@H]2[C@@H]3CCC4=CC(=O)CC[C@]4(C)[C@H]3CC[C@]12C [Testosterone (undecanoate)] (10 µM)
morphology score [1]: 0.107
SARS-CoV-2 infection rate [2]: 98.5% (inactive)

CC(C)C[C@H](NC(=O)CNC(=O)[C@H](Cc1ccc(O)cc1)NC(=O)[C@H](CO)NC(=O)[C@H](Cc1c[nH]c2ccccc12)NC(=O)[C@H](Cc1cnc[nH]1)NC(=O)[C@@H]1CCC(=O)N1)C(=O)N[C@@H](CCCNC(=N)N)C(=O)N1CCC[C@H]1C(=O)NCC(N)=O [gonadorelin] (10 µM)
morphology score [1]: -0.182
SARS-CoV-2 infection rate [2]: 104% (inactive)

CCCOC(=O)c1ccccc1 [propyl-benzoate] (10 µM)
morphology score [1]: 0.105
SARS-CoV-2 infection rate [2]: 90% (inactive)

Nc1ncnc2c1c(COc1cccc(Cl)c1)nn2C1CCOCC1 (10 µM)
morphology score [1]: 0.00558
SARS-CoV-2 infection rate [2]: 104% (inactive)

CN1CC(=O)N=C1NC(=O)Nc1cccc(Cl)c1 [fenobam] (10 µM)
morphology score [1]: -0.115
SARS-CoV-2 infection rate [2]: 107% (inactive)

NNC(=O)c1ccncc1 [isoniazid] (10 µM)
morphology score [1]: -0.115
SARS-CoV-2 infection rate [2]: 111% (inactive)
